Experimental data from PubChem BioAssay (Tox21).
Results filed as inconclusive are left out. The source made the active and inactive calls. Unless noted, calls come from the whole dose curve; as a rule, active = well fitted curve in the direction sought with a large enough effect in the repeat runs; inconclusive = weak or mixed curves; inactive = no such curve, though single readings can be large; an effect the other way counts as inactive or inconclusive.

What was measured:
[1] = A CellTox Green Cytotoxicity Assay to monitor cytotoxicity in HepG2 cells - 8 hour (AID 1224890); settings: CellTox Green fluorescence; series mostly up to 76.8 µM; note: nearly all actives have a fitted effect of over 45% in size
Summary of the method: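 Real-time cytotoxicity: fluorescence of a cell-impermeant cyanine dye binding DNA of dead HepG2 cells, measured repeatedly (0–40 h) during compound exposure at 37 C. Cells seeded 600/well with reagent, dosed after 5 h.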

[2] = qHTS assay to identify small molecule antagonists of the estrogen receptor alpha (ER-alpha) signaling pathway using the BG1 cell line in the presence of 0.1 nM 17-beta-estradiol - cell viability counter screen (AID 1259241); settings: VM7Luc4E2 (BG1) viability, CellTiter-Fluor protease, 22 h, 0.1 nM estradiol agonist added; series mostly up to 92.4 µM; note: nearly all actives have a fitted effect of over 40% in size
Summary of the method: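 Following 5 days in phenol red-free medium with charcoal-stripped serum, VM7Luc4E2 cells received test compounds alongside 0.1 nM 17beta-estradiol (final) at 37C for 22 hr. Live cells were then quantified via protease-substrate fluorescence.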

[3] = qHTS assay to identify small molecule antagonists of the androgen receptor (AR) signaling pathway using the MDA cell line in the presence of 0.5 nM R1881 - cell viability counter screen (AID 1259242); settings: MDA-kb2 viability, CellTiter-Fluor protease fluorescence, 16 h; series mostly up to 92.4 µM; note: nearly all actives have a fitted effect of over 45% in size
Summary of the method: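 Live-cell protease activity was measured by CellTiter-Fluor fluorescence after 30 min. Before that, MDA-kb2 MMTV-luciferase cells had 16 hr at 37C without CO2, exposed to test compounds and 0.5 nM R1881 final.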

[4] = biological target: Estrogen receptor (Homo sapiens) (UniProt P03372); assay: qHTS assay to identify small molecule antagonists of the estrogen receptor alpha (ER-alpha) signaling pathway using the BG1 cell line in the presence of 0.1 nM 17-beta-estradiol (AID 1259244); settings: VM7Luc4E2 (BG1) ERE-luciferase, antagonist mode, 0.1 nM E2, 22 h; series mostly up to 92.4 µM; note: nearly all actives have a fitted effect of over 50% in size
Summary of the method: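 Luciferase luminescence (ONE-Glo, 30 min at room temperature) was read after 22 hr at 37C exposure to compounds plus 17beta-estradiol at 0.1 nM final. Cells were VM7Luc4E2 with endogenous ER-alpha and an ERE-driven luciferase, pre-cultured 5 days in hormone-depleted medium.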

[5] = qHTS assay to identify small molecule HDAC inhibitors (AID 1259364); settings: HCT-116 HDAC-Glo I/II luminescence, 2 h; series mostly up to 92.4 µM; note: nearly all actives have a fitted effect of over 45% in size; note: potency is the fitted concentration of half-maximal effect; for activity change, negative = inhibition: top concentration of the series differs between compounds
Summary of the method: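 Luminescence read after 30 min room-temperature HDAC-Glo incubation measures cellular class I/II HDAC activity. Compounds were applied for 2 hr at 37 C to HCT-116 wild-type cells seeded the day before.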

[6] = qHTS assay to identify small molecule HDAC inhibitors - cell viability counter screen (AID 1259365); settings: HCT-116 viability, CellTiter-Glo ATP luminescence, 2 h; series mostly up to 92.4 µM; note: nearly all actives have a fitted effect of over 50% in size
Summary of the method: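 HCT-116 wild-type, overnight attachment; 2hr drug exposure, 37C; CellTiter-Glo luminescent ATP readout after 30min RT.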

[7] = qHTS assay to identify small molecule agonists of the sonic hedgehog signaling (Shh) pathway - cell viability counter screen (AID 1259366); settings: NIH/3T3 Gli1-Luc viability, CellTiter-Fluor, 24 h; series mostly up to 92.4 µM; note: nearly all actives have a fitted effect of over 50% in size
Summary of the method: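 Compounds in DMSO were pin-transferred onto 3T3 Gli1-Luc cells that had settled 4hr; plates then stood 24hr at 37C and 5% CO2. One hour before the end, CellTiter-Fluor was added and fluorescence recorded.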

[8] = qHTS assay to identify small molecule antagonists of the sonic hedgehog signaling (Shh) pathway - cell viability counter screen (AID 1259367); settings: NIH/3T3 Gli1-Luc viability, CellTiter-Fluor, 24 h; series mostly up to 92.4 µM; note: nearly all actives have a fitted effect of over 55% in size
Summary of the method: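 Viability was read by CellTiter-Fluor fluorescence in the same wells, reagent added 23 hr into compound treatment and incubated 1 hr at 37C. The 3T3 Gli1-Luc reporter cells (2,000/well) received conditioned medium after compound and ran 24 hr.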

[9] = qHTS assay to identify small molecule agonists of the sonic hedgehog signaling (Shh) pathway (AID 1259368; calls by dose curve; note: nearly all actives have a fitted effect of over 15% in size; note: potency is the fitted concentration of half-maximal effect;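 for activity change: NIH/3T3-derived 3T3Gli1-Luc cells carrying a stable Gli1-driven firefly luciferase reporter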); settings: NIH/3T3 Gli1-Luc reporter, luciferase, 24 h; series mostly up to 92.4 µM
Summary of the method: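 Luminescence was read after 30 min at room temperature with luciferase reagent. Before that, 3T3Gli1-Luc cells (NIH/3T3 clone, stable Gli1-Luc reporter; 2,000/well) were exposed to compounds for 24 hr at 37C, 5% CO2, compounds being added 4 hr post-plating.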

[10] = biological target: Estrogen receptor beta (Homo sapiens) (UniProt Q92731); assay: qHTS assay to identify small molecule agonists of the estrogen receptor beta (ER-beta) signaling pathway (AID 1259377; active = well fitted activation curve with a large enough effect in the signal ratio in the repeat runs, not every such curve was filed as active; the % refers to the signal ratio); settings: ER-beta-UAS-bla HEK293T, beta-lactamase FRET ratio, 16 h; series mostly up to 92.4 µM
Summary of the method: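 qHTS in ER-beta-UAS-bla HEK293T cells: 6 hr settling, then 16 hr compound at 37C, then LiveBLAzer substrate 2 h at RT before fluorescence reading.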

[11] = qHTS assay to identify small molecule agonists of the androgen receptor (AR) signaling pathway in the presence of an antagonist - cell viability counter screen (AID 1259379); settings: MDA-kb2 viability, CellTiter-Fluor, 16 h; series mostly up to 92.4 µM;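 note: MDA-kb2 human breast cancer cells carrying an MMTV luciferase reporter; nearly all actives have a fitted effect of over 25% in size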
Summary of the method: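 Cytotoxicity counter-screen run in the same wells as the nilutamide-challenged (3.0 µM final) AR agonist assay in MDA-kb2 cells. Compounds tested at 15 concentrations for 16 h, 37 °C without CO2; CellTiter-Fluor fluorescence read.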

[12] = qHTS assay to identify small molecule antagonists of the estrogen receptor beta (ER-beta) signaling pathway - cell viability counter screen (AID 1259382); settings: ER-beta-UAS-bla HEK293T viability, CellTiter-Glo luminescence, 16 h; series mostly up to 92.4 µM; note: nearly all actives have a fitted effect of over 55% in size; note: potency is the fitted concentration of half-maximal effect;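 for activity change, negative = cytotoxicity: HEK293T cells carrying ER-beta-UAS-bla reporter stimulated with estradiol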
Summary of the method: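 Cytotoxicity was measured in the same wells by CellTiter-Glo luminescence after 30 min at room temperature. Cells were ER-beta-bla HEK293T in charcoal-stripped serum, given compound together with 1 nM E2 and incubated 16 h at 37C.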

[13] = biological target: Estrogen receptor (Homo sapiens) (UniProt P03372); assay: qHTS assay to identify small molecule agonists of the estrogen receptor alpha (ER-alpha) signaling pathway in the presence of an antagonist (AID 1259383; calls by dose curve; note: top concentration of the series differs between compounds; nearly all actives have a fitted effect of over 15% in size); settings: VM7Luc4E2 cells, ERE-luciferase, +ICI-182,780, 22 h; series mostly up to 92.4 µM
Summary of the method: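 Agonist-mode confirmation run in the presence of 10.0nM (final) ICI-182,780 antagonist. The reporter was ERE-driven luciferase in VM7Luc4E2 cells, grown in charcoal-stripped serum. Cells were exposed to 15-concentration compound series for 22hr, then ONE-Glo luminescence was read.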

[14] = qHTS assay to identify small molecule agonists or antagonists of the thyroid stimulating hormone receptor (TSHR) signaling pathway - wild type cell line counter screen (AID 1259384; calls by dose curve); settings: HEK293 wild type, cAMP HTRF counter-screen, stronger effect = higher value; series mostly up to 92.4 µM
Summary of the method: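 Counter screen in untransfected Hek293: compounds (15-point titration, triplicate) plus phosphodiesterase inhibitor Ro20-1724 added after 18 h plating; 30 min RT. Intracellular cAMP via competitive d2/cryptate immunoassay, 1 h incubation.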

[15] = qHTS assay to identify small molecule agonists of the estrogen receptor beta (ER-beta) signaling pathway - cell viability counter screen (AID 1259380); settings: ER-beta-bla HEK293T viability, CellTiter-Glo luminescence, 16 h; series mostly up to 92.4 µM; note: nearly all actives have a fitted effect of over 30% in size
Summary of the method: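 Cell viability counter screen: CellTiter-Glo luminescence (30 min, room temperature) measured in the same wells as the beta-lactamase readout, after 16 hr compound exposure at 37C of ER-beta-bla HEK293T cells in 2% charcoal-stripped FBS medium.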

[16] = qHTS assay to identify small molecule antagonists of the sonic hedgehog signaling (Shh) pathway (AID 1259369; calls by dose curve; note: nearly all actives have a fitted effect of over 45% in size); settings: NIH/3T3 Gli1-Luc reporter, Shh antagonist, luminescence 24 h; series mostly up to 92.4 µM
Summary of the method: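 Antagonist mode: compound added to 3T3 Gli1-Luc cells followed by conditioned-medium stimulation, 24 h at 37 C, 5% CO2. Inhibition taken as loss of Gli1-driven luciferase luminescence.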

[17] = biological target: Estrogen receptor beta (Homo sapiens) (UniProt Q92731); assay: qHTS assay to identify small molecule antagonists of the estrogen receptor beta (ER-beta) signaling pathway (AID 1259378; active = well fitted inhibition curve with a large enough effect in the signal ratio in the repeat runs, not every such curve was filed as active; the % refers to the signal ratio); settings: ER-beta-UAS-bla HEK293T, beta-lactamase FRET ratio, 16 h; series mostly up to 92.4 µM
Summary of the method: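 Antagonist mode: compounds added to beta-lactamase reporter HEK293T ER-beta-UAS cells stimulated with E2 (1nM final), 16 hr at 37C. LiveBLAzer B/G FRET substrate, 2 hours room temperature, fluorescence read-out.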
% is set by controls: 0 for no effect and ±100 for the full control effect.

Estrogen receptor beta (Homo sapiens), sequence (Q92731 whole entry, looked up): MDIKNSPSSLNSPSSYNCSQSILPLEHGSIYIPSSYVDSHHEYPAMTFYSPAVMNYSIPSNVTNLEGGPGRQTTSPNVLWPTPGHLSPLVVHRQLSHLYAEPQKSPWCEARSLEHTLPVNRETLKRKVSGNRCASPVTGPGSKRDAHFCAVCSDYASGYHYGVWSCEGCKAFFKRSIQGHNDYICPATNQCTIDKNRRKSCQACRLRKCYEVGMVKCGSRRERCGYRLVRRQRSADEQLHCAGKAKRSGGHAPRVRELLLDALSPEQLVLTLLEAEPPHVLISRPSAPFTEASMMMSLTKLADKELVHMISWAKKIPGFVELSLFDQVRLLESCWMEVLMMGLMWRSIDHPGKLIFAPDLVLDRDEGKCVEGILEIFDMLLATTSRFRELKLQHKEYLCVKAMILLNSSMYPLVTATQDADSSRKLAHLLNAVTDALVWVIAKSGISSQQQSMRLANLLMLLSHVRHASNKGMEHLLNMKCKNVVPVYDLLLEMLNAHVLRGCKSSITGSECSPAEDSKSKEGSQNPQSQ
Estrogen receptor (Homo sapiens), sequence (P03372 whole entry, looked up): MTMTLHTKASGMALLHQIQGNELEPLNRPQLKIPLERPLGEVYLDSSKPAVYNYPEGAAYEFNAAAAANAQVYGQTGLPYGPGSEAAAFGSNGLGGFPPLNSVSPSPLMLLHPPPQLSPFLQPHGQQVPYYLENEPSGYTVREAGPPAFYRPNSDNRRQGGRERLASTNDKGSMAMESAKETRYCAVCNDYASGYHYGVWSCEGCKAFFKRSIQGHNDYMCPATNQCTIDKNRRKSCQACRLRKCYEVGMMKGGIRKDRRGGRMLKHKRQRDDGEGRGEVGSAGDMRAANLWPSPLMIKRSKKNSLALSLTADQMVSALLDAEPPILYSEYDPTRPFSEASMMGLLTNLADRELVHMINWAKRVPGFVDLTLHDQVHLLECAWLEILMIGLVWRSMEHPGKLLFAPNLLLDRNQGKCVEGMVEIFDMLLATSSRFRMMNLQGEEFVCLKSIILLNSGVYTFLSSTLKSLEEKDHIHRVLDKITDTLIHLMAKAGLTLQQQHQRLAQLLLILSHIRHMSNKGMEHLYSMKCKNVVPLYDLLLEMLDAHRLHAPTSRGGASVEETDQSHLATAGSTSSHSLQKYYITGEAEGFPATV

COc1ccc(N=[N+]([O-])c2ccc(OC)cc2)cc1
inactive: Potency [1] | outcome [2] | outcome [3] | outcome [4] | outcome [6] | Potency [7] | outcome [8] | outcome [10] | Potency [11] | Potency [12] | Potency [13] | outcome [14]
active: Potency [5] 1080 nM | Potency [9] 121 nM

C=C(C)C(=O)OCCCCCCCCCCCCCCCCCC
inactive: cytotoxicity increase [1] 0.0012% [at 15.8 µM] | activity change, negative = cytotoxicity [2] 10.5% [at 19 µM] | viability change, negative = cytotoxic [3] 1.71% [at 19 µM] | activity change, negative = inhibition [4] 9.23% [at 19 µM] | activity change, negative = inhibition [5] 1.5% [at 19 µM] | activity change, negative = cytotoxicity [6] 3.83% [at 19 µM] | viability change, negative = cytotoxic [7] -3.3% [at 19 µM] | viability change, negative = cytotoxic [8] -2.33% [at 19 µM] | activity change [9] -0.0741% [at 18.9 µM, stronger effect = higher value] | activation [10] 0.356% [at 19 µM] | activity change, negative = cytotoxicity [11] 0.335% [at 19 µM] | activity change, negative = cytotoxicity [15] -0.0598% [at 19 µM] | activity change, negative = cytotoxicity [12] 13.7% [at 19 µM] | activation [13] 0.0113% [at 19 µM] | cAMP activity change [14] -1.57% [at 18.9 µM]

CC(C)=CC(=O)O
inactive: Potency [1] | outcome [2] | outcome [3] | outcome [4] | Potency [5] | outcome [6] | Potency [7] | outcome [8] | Potency [9] | Potency [16] | Potency [11] | Potency [15] | Potency [12] | Potency [13] | outcome [14]

C=C[Si](OC)(OC)OC
inactive: Potency [1] | outcome [2] | outcome [3] | outcome [4] | Potency [5] | outcome [6] | Potency [7] | outcome [8] | Potency [9] | Potency [16] | outcome [10] | Potency [11] | Potency [15] | Potency [12] | Potency [13]

CC(C)(O)C(=O)c1ccc(OCCO)cc1
inactive: Potency [1] | outcome [2] | outcome [3] | outcome [4] | Potency [5] | outcome [6] | Potency [7] | outcome [8] | Potency [9] | outcome [10] | Potency [17] | Potency [11] | Potency [15] | Potency [12] | Potency [13]

CC(C)COC(=O)C(C)C
inactive: Potency [1] | outcome [2] | outcome [3] | outcome [4] | Potency [5] | outcome [6] | Potency [7] | outcome [8] | Potency [9] | Potency [16] | outcome [10] | Potency [11] | Potency [15] | Potency [12] | Potency [13] | outcome [14]

CCCC(C)C(=O)O (centres undefined)
active: Potency [12] 37000 nM
inactive: Potency [1] | outcome [2] | outcome [3] | outcome [4] | Potency [5] | outcome [6] | Potency [7] | outcome [8] | Potency [9] | Potency [11] | Potency [13] | outcome [14]

CC/C=C\C#N
inactive: Potency [1] | outcome [2] | outcome [3] | outcome [4] | Potency [5] | outcome [6] | Potency [7] | outcome [8] | Potency [9] | outcome [10] | Potency [17] | Potency [11] | Potency [15] | Potency [12] | Potency [13] | outcome [14]
